AmpC detergent = inhibitors of E. coli AmpC beta-lactamase with detergent. P00811. AmpC hydrolysis of nitrocefin, absorbance 480 nm, 0.01% Triton. Potency, µM (highest dose often 114 µM), for inactives: at the highest dose activity change, negative = inhibition, actives largely listed as inhibitors. hit rate 0.041% among 370,000;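 also: 0% = no-compound wells and -100% = no-enzyme wells; nearly all actives have a fitted effect of over 25% in size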
Target sequence (P00811 whole entry, looked up): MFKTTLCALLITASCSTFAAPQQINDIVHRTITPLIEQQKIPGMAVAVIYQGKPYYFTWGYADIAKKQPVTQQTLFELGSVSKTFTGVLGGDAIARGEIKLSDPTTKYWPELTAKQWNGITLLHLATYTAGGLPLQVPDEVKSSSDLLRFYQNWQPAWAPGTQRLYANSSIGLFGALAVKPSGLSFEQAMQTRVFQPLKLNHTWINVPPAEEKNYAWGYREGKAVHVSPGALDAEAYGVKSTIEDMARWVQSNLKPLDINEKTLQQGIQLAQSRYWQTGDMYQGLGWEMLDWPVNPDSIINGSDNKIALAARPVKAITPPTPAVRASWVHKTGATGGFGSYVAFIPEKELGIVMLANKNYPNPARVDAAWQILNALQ
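20 mM phosphate pH 7.0 + 0.01% (detergent screen) or 0.0001% Triton X-100; 5.3 nM AmpC reagent; cpd preinc 15 min RT; nitrocefin (800 uM stock) to start; A480 q20 s × 4 min; Activity was normalised to no-enzyme and no-compound control wells.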
AmpC inh no detg = blocks E. coli AmpC beta-lactamase in detergent-free assay | P00811 | hit rate 0.52% among 330,000 | AmpC nitrocefin hydrolysis, absorbance 480 nm, 0.0001% Triton | Potency, µM (doses to about 57.1 µM), for inactives: at the top dose activity change, negative = inhibition, most hits filed as inhibitors;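 also: plate controls were no compound for no effect and no enzyme for full effect; nearly all actives have a fitted effect of over 20% in size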
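20 mM phosphate pH 7.0 + 0.01% (detergent screen) or 0.0001% Triton X-100; 5.3 nM AmpC reagent; cpd preinc 15 min RT; nitrocefin (800 uM stock) to start; A480 q20 s × 4 min; Activity was normalised to no-enzyme and no-compound control wells.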
Vaccinia mCherry = vaccinia inhibition (mCherry reporter) | Vaccinia virus mCherry reporter infection, fluorescence | hit rate 0.63% among 310,000 | AID 720579 | Potency, µM (top dose mostly 36.5 µM), for inactives: top-dose activity change, negative = inhibition, most hits filed as inhibitors; calls by dose curve; tested in A549 cells; also: % is scaled to controls: 0 for no effect and ±100 for the full control effect; nearly all actives have a fitted effect of over 35% in size
SARS PLpro yeast = inhibitors of SARS-CoV papain-like protease in yeast. hit rate 0.19% among 330,000. Potency, µM (top dose mostly 32.9 µM), for inactives: at the highest dose activity, positive = growth rescue, usual class: activators. S. cerevisiae expressing SARS-CoV PLpro, growth rescue. AID 485353; calls by dose curve; also: 0% is about no effect; nearly all actives have a fitted effect of over 55% in size
VACV Venus inh = inhibitors of vaccinia virus (Venus reporter) | Vaccinia virus Venus reporter expression, fluorescence | Potency, µM (series often up to 36.5 µM), inactives show top-dose activity change, negative = inhibition, most hits filed as inhibitors | hit rate 0.46% among 330,000; calls by dose curve; tested in A549 cells; also: % is scaled to controls: 0 for no effect and ±100 for the full control effect; nearly all actives have a fitted effect of over 30% in size
Active calls of the source: *; i = inactive; ? = inconclusive; nt = no result shown; ! = not active in a repeat. Hits are enriched below; roughly 1.3% of the tested compounds scored in any of these assays. Unless noted, calls follow the shape of the dose curve; as a rule, active = well fitted curve in the direction sought with a large enough effect; inconclusive = small, poorly fitted or top-dose-only effect, or another doubt; inactive = no such curve, though single readings can be large; an effect the other way counts as inactive or inconclusive. Potency is read from the fitted curve at half-maximal effect.

SMILES | AmpC detergent | AmpC inh no detg | Vaccinia mCherry | SARS PLpro yeast | VACV Venus inh
Cn1cccc1Cc1nnc(SCC(=O)N2CCOCC2)n1-c1ccc(F)cc1 | -10% | 2.5µM* | -1% | ? | 5%
CN(C)c1ccc(Sc2ccc3nc(N)nc(N)c3c2)cc1 | nt | nt | 4.5µM* | nt | 5µM*
O=C(CCS(=O)(=O)c1ccc(F)cc1)Nc1nnc(-c2ccc(F)cc2)o1 | -18% | -12% | 10µM* | 0% | ?
Cc1ccc(C)c2[nH]c(=O)c(CCNC(=O)c3ccc(S(=O)(=O)N(C)C)cc3)cc12 | -15% | 2.8µM* | i | 25% | -20%
O=c1[nH]c(=O)n(Cc2ccc(Oc3ccccc3)cc2)cc1Br | -13% | -31% | nt | 0% | nt
C=CCNc1nnc(Sc2ncccc2[N+](=O)[O-])s1 | 2% | -20% | 10µM* | 2% | ?
CC(=O)c1ccccc1-c1ccc2c(c1)CC(CNC(=O)c1ccnc(Cl)c1)O2 (configuration not stated) | nt | nt | -15% | nt | ?
Cc1c(C(=O)NCC2CCCN(C)C2)cnn1-c1ncc2c(n1)-c1ccccc1CCC2 (configuration not stated) | nt | nt | -15% | nt | -12%
CN(C)c1ccc(NC(=O)/C=C/c2c(Cl)cccc2Cl)cc1 | -11% | -14% | 28µM* | -15% | 6%
O=C(NC(Cc1c[nH]c2ccccc12)C(=O)Nc1ccc(F)c([N+](=O)[O-])c1)c1cccs1 (configuration not stated) | ? | -25% | 2.5µM* | 26% | 3%
OC(c1cc(C(F)(F)F)nc2c(C(F)(F)F)cccc12)C1CCCCN1 (configuration not stated) | 0% | 30% | ? | nt | ?
c1ccc(C2CC(c3ccccc3)n3ncnc3N2)cc1 (configuration not stated) | ? | -11% | i | 3% | -10%
Cc1cccc(OCC(=O)Nc2ccc3oc(-c4ccccc4F)nc3c2)c1 | 23% | nt | -10% | nt | -7%
O=C(O)C1=CC(=C(c2ccc(O)c(C(=O)O)c2)c2ccc(O)c(C(=O)O)c2)C=CC1=O | 8.9µM* | 8.9µM* | -28% | nt | -20%
Cc1cc(C)c2c(=O)n(CC(=O)NCCCN3CCOCC3)sc2n1 | 45µM* | 14µM* | 0% | -25% | -3%
O=C(CSc1ccc2ccccc2c1Br)Nc1cccc(S(=O)(=O)NC2=NCCCCC2)c1 | -10% | 7.1µM* | ? | -1% | 10µM*
CN(c1cccc(NC(=O)Nc2cccc(Cl)c2)c1)S(C)(=O)=O | -7% | -22% | nt | 1% | ?
O=c1[nH]c2ccc(Br)cc2c(-c2ccccc2)c1N1CCOCC1 | ? | 1µM* | ? | ? | ?
COc1cccc(/C=N/Nc2ccnc(=O)[nH]2)c1O | 3% | -6% | 0.79µM* | 4% | ?
COc1ccc(CC(=O)OCC(=O)Nc2ccc3[nH]c(=O)[nH]c3c2)cc1OC | nt | nt | -14% | nt | 6%
c1coc(C2Nc3ccccc3-c3nc4ccccc4n32)c1 (configuration not stated) | -11% | 35µM* | ? | -9% | ?
Nc1c(Cl)ncnc1N/N=C/c1ccnc2ccccc12 | -12% | -20% | -17% | -8% | -7%
COc1cccc(C(=O)N2CCc3c(C(=O)NC(C)c4ccco4)c(OC)cc(=O)n3CC2)c1OC (configuration not stated) | nt | nt | -4% | nt | 8%
CC(=O)OC1CC(OC(C)=O)[C@]2(C)C(CC(OC(C)=O)[C@]3(C)C2CC[C@@]2(C)C(c4ccoc4)C[C@H]4O[C@]432)C1(C)C (some centres not stated) | nt | nt | -23% | nt | -19%
O=C(Nc1ccc(Cl)cc1)C1CCCCN1S(=O)(=O)c1ccccc1 (configuration not stated) | nt | -26% | ? | -17% | 10µM*
SMILES | AmpC detergent | AmpC inh no detg | Vaccinia mCherry | SARS PLpro yeast | VACV Venus inh
Cn1cnnc1SCC(=O)Nc1nc(-c2ccccc2)cs1 | 79µM* | -21% | -15% | -2% | 0%
COc1ccccc1CCNc1ncnc2sc(C(=O)N3CCCC3)c(C)c12 | nt | nt | -12% | nt | -8%
FC(F)(F)c1cnc(NNC(=S)Nc2cccnc2)c(Cl)c1 | 5% | -27% | 10µM* | -1% | ?
CCSc1nc(-c2ccccc2)c(C#N)c(=O)[nH]1 | -1% | 2.2µM* | -7% | 2% | -6%
Cc1ccccc1C1(CC(=O)N2CCCC(C)C2)CC(=O)N(Cc2cccnc2)C1=O (configuration not stated) | nt | nt | -11% | nt | 3%
Cc1ccc(NC(=O)c2cc(C)n(-c3cccc(C)c3)c2C)cc1 | 2% | 16µM* | -27% | -55% | -17%
COc1cccc(CN2C(=O)NC(C)(C3CCN(Cc4ccc(C)o4)CC3)C2=O)c1OC (configuration not stated) | nt | nt | -24% | nt | -20%
COc1cccc(/C=N/Nc2snc(SC)c2C#N)c1O | ? | -46% | 10µM* | -11% | 7.9µM*
COc1ccc(N2CCC(CNC(=S)Nc3cccc(OC)c3)C2)cc1 (configuration not stated) | -13% | -29% | nt | 6% | nt
N#CCC(=N)N1CCN(c2ccccc2)CC1 | 0% | -33% | nt | -5% | 22%
O=C(NCCc1csc(-c2cccnc2)n1)c1ccccc1 | ? | 1.4µM* | -15% | 1% | 3%
COCCNC(=O)C1(C)CCN(C(=O)c2cccnc2Oc2ccccc2)C1 (configuration not stated) | nt | nt | 28µM* | nt | 32µM*
CCc1c(C)c2ccc(O)c(CN3CCN(c4ccc(F)cc4)CC3)c2oc1=O | 0% | nt | -27% | nt | -19%
Cc1ccnc2c1ccc1ccccc12 | -2% | -18% | 5% | 4% | -5%
CC1CCC(NC(=O)Cn2ncc3ccccc32)CC1 (configuration not stated) | ? | 2.5µM* | 17% | -3% | -2%
CC(=O)C1CCC2C3CC=C4CC(SC(=N)N)CCC4(C)C3CCC12C (configuration not stated) | nt | nt | ? | nt | 16µM*
CC(C)Cc1ccc(C(C)C(=O)Nc2ccccc2O)cc1 (configuration not stated) | -5% | 4µM* | ? | -4% | -25%
Cc1cc(Br)ccc1NC(=O)C(NS(=O)(=O)c1cccs1)c1ccccc1 (configuration not stated) | -9% | nt | -12% | nt | -7%
Clc1ccc(/C=N/NC(=Nc2ccccc2)c2ccccn2)c(Cl)c1 | 2% | 3% | -12% | 0% | -18%
CCn1c2ccccc2c2cc(NC(=O)COc3ccccc3)ccc21 | -7% | 25µM* | -26% | 3% | ?
O=C(Nc1ccc(Nc2ccccc2)cc1)c1ccc(Br)cc1 | ? | -17% | nt | ? | nt
Cc1ccc(N(C)C(=O)N2CCN(c3ccccn3)CC2)cc1 | ? | 10µM* | i | 3% | -4%
Cc1c(/C=N\NC(=O)C2COc3ccccc3O2)c2ccccc2n1C (configuration not stated) | 3% | -22% | -21% | -32% | ?
